From PubChem
GDH-TPI counter-1 = counter-screen for M. tuberculosis FBA inhibitors: GDH-TPI coupled enzymes | inhibition, % at 4.8 µM | AID 588335 | GDH-TPI coupled enzyme counterscreen, NADH absorbance | 360,000 compounds, 1.2% hits; in the data active = inhibition above about 30%;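 also: 0% = DMSO wells and 100% = wells lacking the enzyme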
Rv3671c protease = inhibits the M. tuberculosis serine protease Rv3671c | AID 2606 | 320,000 compounds, 0.048% hits | inhibition, % at 5.96 µM; in the data active = inhibition above about 38%;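 also: extracellular domain of Rv3671c used as enzyme; 0% = enzyme with DMSO and 100% = no enzyme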
Mtb UGM inh = Mtb UDP-galactopyranose mutase inhibition; P9WIQ1; 320,000 compounds, 0.06% hits; AID 504406; purified UGM, fluorescence polarization probe displacement; inhibition, % at 10 µM; in the data active = inhibition above about 10%, passing the limit was not always enough
Mtb betalactam = beta-lactam sensitization of Mtb H37Rv | M. tuberculosis H37Rv growth with meropenem, percent inhibition | inhibition, % at 25 µM | 330,000 compounds, 0.27% hits;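 also: growth measured after seven days incubation then overnight dye step; 0% = bacteria only wells and 100% = bacteria with antibiotic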
RecA intein inh = inhibitors of M. tuberculosis RecA intein splicing; 290,000 compounds, 0.75% hits; P9WHJ3; inhibition, % (no concentration beside the values); AID 2221; cell-free RecA intein splicing, fluorescence; in the data active = inhibition above about 30%;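 also: 0% = vehicle wells and 100% = reference inhibitor control wells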
Target sequence (P9WHJ3 whole entry, looked up): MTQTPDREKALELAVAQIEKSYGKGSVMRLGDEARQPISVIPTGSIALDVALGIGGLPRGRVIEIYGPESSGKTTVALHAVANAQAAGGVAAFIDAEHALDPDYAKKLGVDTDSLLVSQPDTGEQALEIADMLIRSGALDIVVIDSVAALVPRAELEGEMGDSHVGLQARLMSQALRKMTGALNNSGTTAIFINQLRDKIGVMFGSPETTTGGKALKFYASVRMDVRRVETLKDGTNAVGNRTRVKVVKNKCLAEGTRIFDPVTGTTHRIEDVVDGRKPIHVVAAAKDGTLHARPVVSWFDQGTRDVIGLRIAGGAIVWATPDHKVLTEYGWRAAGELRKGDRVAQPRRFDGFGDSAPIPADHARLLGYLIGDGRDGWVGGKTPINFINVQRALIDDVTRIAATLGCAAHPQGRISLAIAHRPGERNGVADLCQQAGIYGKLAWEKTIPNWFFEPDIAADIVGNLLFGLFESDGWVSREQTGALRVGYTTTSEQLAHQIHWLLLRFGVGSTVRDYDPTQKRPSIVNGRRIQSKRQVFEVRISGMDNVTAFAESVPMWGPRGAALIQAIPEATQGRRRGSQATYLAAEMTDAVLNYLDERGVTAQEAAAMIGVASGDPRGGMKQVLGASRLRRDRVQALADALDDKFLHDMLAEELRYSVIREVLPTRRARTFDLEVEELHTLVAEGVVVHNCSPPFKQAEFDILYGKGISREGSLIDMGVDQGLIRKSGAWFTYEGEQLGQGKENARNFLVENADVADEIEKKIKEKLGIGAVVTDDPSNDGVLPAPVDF
Mtb FBA inh = inhibits M. tuberculosis FBA enzyme; P9WQA3; inhibition, % at 1 µM; purified M. tuberculosis FBA, fluorescence read-out; 360,000 compounds, 2.3% hits; in the data active = inhibition above about 27%;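 also: 0% = vehicle and 100% = reference inhibitor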
Mtb FBA confirm = Mtb FBA inhibition, confirmed; 5,600 compounds, 78% hits; shares compounds with Mtb FBA inh; inhibition, % at 1 µM; purified M. tuberculosis FBA, fluorescence read-out; in the data active = inhibition above about 27%;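 also: 0% = vehicle wells and 100% = reference inhibitor wells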
GDH-TPI counter-2 = inhibits GDH-TPI coupling enzymes, flagging Mtb FBA hits | shares compounds with Mtb FBA inh | GDH-TPI coupled enzyme counterscreen, fluorescence | AID 652141 | inhibition, % at 1 µM | 5,600 compounds, 81% hits; in the data active = inhibition above about 10%
GDH-TPI DR = inhibits GDH-TPI coupling enzymes in dose response. shares compounds with Mtb FBA inh. GDH-TPI coupled enzyme assay, fluorescence, artifact counterscreen. 170 compounds, 79% hits. IC50, µM
* = called active by the depositor; . = not tested or not shown; + = active, no number; ! = repeats disagree. Most compounds without a hit are left out; they make up all but 4% or so of the library. Unless noted, no rule for the calls is given here.

SMILES	GDH-TPI counter-1	Rv3671c protease	Mtb UGM inh	Mtb betalactam	RecA intein inh	Mtb FBA inh	Mtb FBA confirm	GDH-TPI counter-2	others
CCCCNC(=S)N(CCN(CC)CC)Cc1cc2cc3c(cc2[nH]c1=O)OCCO3	-4.6	-9.0	0.5	3.4	-4.5	16.7	.	.
O=C(O)c1cc(S(=O)(=O)Nc2cc(Cl)ccc2Oc2ccccc2)ccc1O	3.5	-28.4	.	-4.4	.	3.0	.	.
Cc1cccc(-n2c(C)cc(C=C(C#N)C#N)c2C)c1	2.2	2.7	0.2	1.1	0.6	-1.2	.	.
Cc1cc(OC(C)C(=O)NCC(O)c2ccccc2)c2c3c(c(=O)oc2c1)CCC3 (centres undefined)	12.8	8.1	-0.2	2.4	-2.6	77.0*	32.2*	34.9*
COc1ccc(-c2csc(N3CCC(c4ccccc4)C3)n2)cc1 (centres undefined)	0.9	4.4	-3.5	5.1	-1.4	44.8*	133.1*	91.0*
O=C(Nc1cccnc1)c1cccc(-c2cc3ccccc3oc2=O)c1	-1.9	-4.0	-4.6	-2.1	0.2	2.7	.	.
Cc1ccc(NC(=S)Nc2cccc3ccccc23)cc1F	8.2	-2.9	-1.4	53.2	5.5	46.5*	+	167.8*
Cc1ccc(-c2ccc(/C=N/NC(=O)CN3CCCC3)o2)cc1Cl	24.4	-8.0	0.4	97.7	0.8	1.2	.	.
CCOC(=O)c1cc(-c2cccs2)nn1CCC#N	8.1	-5.9	-1.7	1.7	-2.9	-1.2	.	.
CCCN1C(=O)c2ccccc2NC1c1ccc(OC)cc1OC (centres undefined)	0.0	1.1	-2.6	8.9	0.0	80.9*	44.9*	43.1*
O=C(N/N=C/c1ccc(OC(=O)c2ccc([N+](=O)[O-])cc2)cc1)c1cccnc1	2.5	-1.9	0.5	41.1	-1.2	-1.1	.	.
CCn1cc(-c2cc(C(=O)O)c3ccccc3n2)cn1	3.1	4.3	0.2	1.5	.	53.8*	59.7*	44.5*
COc1ccc(C2=NN(C(=O)c3cccs3)C(O)(C(F)(F)F)C2)cc1 (centres undefined)	1.9	3.1	-0.1	4.9	3.5	1.8	.	.
CC(C)N1CCN(Cc2ccsc2)CC1CCO (centres undefined)	4.2	-3.1	-1.6	-10.8	0.0	-0.9	.	.
COC(=O)c1ccc(C(=O)OC)c(NC(=S)N2CCN(C(=O)C3CCCO3)CC2)c1 (centres undefined)	-4.2	4.2	0.3	-7.5	.	28.2*	113.0*	89.2*
CC1(C)Cc2c(cnn2-c2cccc(F)c2)C(NC(=O)CSc2ccncc2)C1 (centres undefined)	-4.1	2.5	-1.3	-16.1	4.1	8.7	.	.
C=CCNC(=O)/C(C#N)=C/c1c(N2CCN(c3cccc(Cl)c3)CC2)nc2c(C)cccn2c1=O	-0.4	0.9	2.1	-5.6	-25.1	62.3*	198.6*	171.7*
CCCCn1c(=O)[nH]c(=O)c2c(C(=O)OCC)cc(-c3cccs3)nc21	4.5	0.8	0.3	-1.3	-4.8	69.3*	11.9	7.5	GDH-TPI DR=1.26*
COc1ccc(C2C(C(=O)N3CCOCC3)=C(C)NC3=C2C(=O)CC(C)(C)C3)c(OC)c1 (centres undefined)	9.1	-9.6	-1.1	1.8	-19.8	58.4*	+	+
CCOC(=O)CSc1nc(C)cc(=O)[nH]1	3.0	7.3	-2.6	-7.3	-2.3	3.1	.	.
CNC(=O)c1[nH]nc2c1CCc1ccccc1-2	5.3	-10.0	1.6	4.9	1.2	3.8	.	.
O=C(c1c[nH]c2ccc(S(=O)(=O)N3CCC4(CC3)OCCO4)cc2c1=O)N1CCC2(CC1)OCCO2	-1.9	-2.9	1.0	-5.1	-1.2	33.9*	46.1*	43.5*
O=C1CCC(=O)c2ccc3c4c(ccc1c24)CC3	32.3*	.	.	.	.	41.6*	11.6	9.4	GDH-TPI DR=3.62*
CC(C)CN(CC(C)C)C(=O)c1cc2c(=O)n3ccccc3nc2s1	4.4	-1.1	4.0	9.7	-29.3	59.0*	+	194.5*
CC(=O)Nc1cccc(-c2cn3ccc(C)cc3n2)c1	11.9	4.3	4.9	5.6	0.2	49.7*	+	+
SMILES	GDH-TPI counter-1	Rv3671c protease	Mtb UGM inh	Mtb betalactam	RecA intein inh	Mtb FBA inh	Mtb FBA confirm	GDH-TPI counter-2	others
Cc1cc(C)cc(Oc2coc3cc(OC(=O)c4cccnc4)ccc3c2=O)c1	4.8	-2.1	2.0	6.6	4.3	32.5*	47.3*	36.1*
CN1/C(=C\C=N\O)C(C)(C)c2ccccc21	-5.0	-3.2	0.3	-1.0	-2.5	-0.5	.	.
Cc1ccccc1N(C(=O)c1snc(C(N)=O)c1N)C(C)C(=O)NC1CCCCC1 (centres undefined)	4.5	-0.9	-0.7	-6.8	-0.4	31.6*	54.3*	37.1*
CN(C(=O)CN1CCN(c2cnn(-c3ccccc3)c(=O)c2Cl)CC1)C1CCS(=O)(=O)C1 (centres undefined)	20.1	4.7	-0.4	-3.6	.	-0.8	.	.
Cc1[nH][nH]c(=O)c1C(c1c(C)[nH][nH]c1=O)c1cn(Cc2ccc(Cl)c(Cl)c2)c2ccccc12	7.4	-156.7	0.7	4.0	0.9	-6.9	.	.
Cc1nc(SCC(=O)O)c2oc3ccccc3c2n1	7.8	-1.4	1.3	-7.5	-1.4	1.4	.	.
COc1ccc2oc(C(=O)OC(C)C(=O)N3C(C)CCCC3C)c(C)c2c1 (centres undefined)	18.4	-1.0	4.7	5.0	.	62.0*	51.2*	31.1*
COC(=O)[C@]1(C)N[C@H](c2ccc(-c3cccc(Cl)c3)c(OC)c2)[C@@H]2C(=O)N(C)C(=O)[C@@H]21	0.5	-0.9	-0.2	-7.5	.	37.9*	46.8*	40.8*
CCNC(=S)Nc1ccc(NC(=O)c2ccccc2O)cc1	9.6	1.5	2.3	-6.6	0.6	12.0	.	.
CC(=O)Oc1ccc2c(=O)c(-c3ccccc3)c(C)oc2c1	2.8	-4.1	0.2	-10.7	8.2	42.7*	49.4*	43.1*
Nc1c(C(=O)OCc2ccccc2)c2nc3ccccc3nc2n1Cc1cccs1	9.1	-70.6	-0.6	-4.5	-0.5	50.6*	168.5*	149.7*
CC(C)(C)NCc1cccn1-c1sc2c(c1C#N)CCCC2	12.1	-2.8	-2.3	0.8	1.2	75.9*	65.8*	52.5*
COc1ccc(C2Nc3ccccc3C(=O)N2NC(C)=O)c(OC)c1 (centres undefined)	11.0	3.9	-1.4	1.7	-0.1	40.8*	72.2*	49.9*
Cc1ccc(NC(=O)C2(C)CCN2Cc2ccccc2OC(F)F)cc1 (centres undefined)	8.4	.	.	.	.	-0.3	.	.
COc1ccc(-c2cc(=O)oc3cc(OC(C)C(=O)O)ccc23)cc1 (centres undefined)	6.6	-4.5	-2.2	3.7	-1.7	3.5	.	.
CCOC(=O)C1CCN(C(=O)c2cc3c(=O)n4cccc(C)c4nc3s2)CC1	12.0	-9.8	0.5	0.9	-23.2	99.6*	+	165.9*
CSc1nc2c(c(=O)[nH]1)C(c1ccccc1)C1=C(CC(C)(C)CC1=O)N2 (centres undefined)	5.7	-0.5	1.9	-0.4	.	28.5*	67.7*	45.2*
